High-throughput results deposited in PubChem BioAssay by Broad Institute.
Rows were chosen to be rich in hits. Some 2.2% of all compounds tested hit in one or more screens of this group.
EBV LMP1 NFkB: Epstein-Barr LMP1 NF-kappaB reporter inhibition; inhibition, % at 12.5 µM; LMP1-induced NF-kappaB luciferase reporter cells, luminescence; 350,000 tested, 0.69% active; in the data active = inhibition above about 41%; inconclusive = no clear call, values can overlap the other calls
EWS-Fli inh: EWS/Fli transcriptional activity inhibition; A673 NR0B1-luciferase reporter, viability-normalised; inhibition, % at 12.6 µM; 350,000 tested, 0.67% active;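 active = mean inhibition of at least 50% after viability correction, with every replicate also passing that limit; inconclusive = mean reaches 50% but only one of two replicates passes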;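 also: firefly luciferase signal divided by Alamar Blue viability fluorescence both relative to DMSO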
PGC1a acetyl inh: modulators of PGC1a acetylation. U2OS PGC1a acetylation, AlphaScreen anti-acetyl-lysine; with virally co-expressed GCN5 acetyltransferase. AID 651687. inhibition, % at 15.6 µM. 350,000 tested, 0.17% active;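 active = every replicate shows inhibition of at least 40%; inconclusive = mean inhibition at least 40% but some replicate below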
LGR2 antag: Drosophila LGR2 receptor signaling inhibition; 380,000 tested, 0.35% active; HEK293 LGR2, CRE-luciferase, bursicon-stimulated, 4 h; inhibition, % at 9.99 µM;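 active = drop in luminescence signal, shown as inhibition above about 50% in the replicate tests, limit read from the data, passing the limit was not always enough; inconclusive = probably only some replicates passing the limit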;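 also: agonist challenge used bursicon conditioned medium at about half maximal strength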
PAX8 inh HTS: PAX8 transcriptional activity inhibition; RMG-I TPO-luciferase reporter, SteadyGlo, 24 h; AID 652154; 360,000 tested, 1.2% active; inhibition, % at 12.6 µM;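 active = mean replicate inhibition at least 60% with every replicate also reaching 60%; inconclusive = only one of the two criteria is met; inactive = mean below 60% and not all replicates reaching 60%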;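 also: luciferase light reporting Pax8 driven TPO promoter activity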
TRPM1 prom inh: MITF TRPM1 promoter inhibition in SK-MEL-5 cells; SK-MEL-5 TRPM1 promoter luciferase, 24 h; inhibition, % at 12.5 µM; 330,000 tested, 0.83% active;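 active = mean inhibition across replicates of 60% or more, whatever share of single replicates reaches that level; inconclusive = some that reach 60%, reason not given; inactive = mean inhibition across replicates below 60%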
DNA binder FP: DNA binding small molecules; salmon sperm DNA acridine orange fluorescence polarization; AID 720586; shares compounds with EWS-Fli inh; 640 tested, 2% active; AC35, µM (doses to about 68 µM);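 active = fitted curve reaches a 35% signal fall AC35 below twice the sample's top valid tested dose, actives reach about 48 µM in these data; inactive = the rest, including activity in the rising direction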;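 also: lower polarization ratio signals compound binding to DNA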
C2C12 COX5a inh: C2C12 myotube COX5a expression inhibition. C2C12 myotubes PGC-1a adenovirus, COX5a qPCR. 45 tested, under 10 active. maximal activity, %. shares compounds with PGC1a acetyl inh;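 active = fitted dose curve reaching 40% activity at or below the highest valid dose tested; inconclusive = flat fit between 30% and 70%, or an unusable fit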
AID743468: change in PGC-1a target gene PDK4 expression, dose response, C2C12 myotubes, RT-qPCR, cherry-pick; shares compounds with PGC1a acetyl inh; PGC-1a adenovirus, PDK4 mRNA qPCR; PDK4 expression increase, % at 19.5 µM; 45 tested, under 10 active; AID 743468;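 active = fitted curve reaching a 40% PDK4 expression rise at or below the top valid tested dose; inconclusive = no clear call, values can overlap the other calls; inactive = the rest, including shifts the wrong way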
Large screens that a line does not name were inactive (follow-up assays come after a bar, where shown); ! = repeats disagree.

CCCC[C@@H]1Cc2[nH][nH]c(=O)c2[C@H](c2ccc3ccccc3c2)O1	EWS-Fli inh 52.4 (no result: EBV LMP1 NFkB, PGC1a acetyl inh, TRPM1 prom inh) | DNA binder FP inactive
Nc1ccc(-c2cc3ccccc3c(=O)o2)cc1	EWS-Fli inh 64.4, TRPM1 prom inh 73.6 | DNA binder FP inactive
Cc1cccc(OCC(=O)Nc2ccc3c(c2)nc(CCN2CCCCC2)n3C)c1	none (no result: PGC1a acetyl inh)
Cc1ccccc1S(=O)(=O)N1C[C@H](O)COC[C@@H]2O[C@@H](CC(=O)N3CCC(Cc4ccccc4)CC3)CC[C@H]21	none (no result: EBV LMP1 NFkB, TRPM1 prom inh)
CCNC(=O)c1cc2c(c(-c3cccc(-c4cccc(OC)c4)c3)n1)[C@H](CCO)N([S@@](=O)C(C)(C)C)C2	EWS-Fli inh 62.6 (no result: EBV LMP1 NFkB, TRPM1 prom inh) | DNA binder FP inactive
CC=Cc1ccc2n(c1=O)C[C@H]1[C@H](CO)[C@@H](C(=O)NCc3ccc(F)cc3)N(Cc3cncnc3)[C@@H]21 (mixture of isomers)	none (no result: EBV LMP1 NFkB, PGC1a acetyl inh, PAX8 inh HTS, TRPM1 prom inh)
Cc1ccc(-c2ccc(C3[C@@H]4CN(C(=O)Nc5ccc(C(F)(F)F)cc5)C[C@H]3N4)cc2)cc1 (some centres undefined)	PGC1a acetyl inh 69.7!, PAX8 inh HTS 91.1! (no result: EBV LMP1 NFkB, TRPM1 prom inh) | C2C12 COX5a inh inactive | AID743468 inactive
CCc1c(C(=O)NN2C(=O)C3CCCCC3C2=O)csc1C (centres undefined)	EWS-Fli inh 64.9 (no result: PGC1a acetyl inh) | DNA binder FP inactive
COC(=O)c1nn(-c2ccccc2)ccc1=O	PGC1a acetyl inh 44.3 (no result: EWS-Fli inh, PAX8 inh HTS) | C2C12 COX5a inh inactive | AID743468 inactive
C=CS(=O)(=O)N(Cc1ccccc1Br)[C@H](CO)Cc1ccccc1	PGC1a acetyl inh inconclusive | C2C12 COX5a inh inactive | AID743468 inactive
O=C(Nc1ccc(N2CCN(Cc3ccccc3F)CC2)cc1)c1ccc([N+](=O)[O-])o1	EWS-Fli inh 52.3, PGC1a acetyl inh 72.7, TRPM1 prom inh 98.4 (no result: PAX8 inh HTS) | C2C12 COX5a inh inactive | AID743468 inactive
COCCNC(=O)C[C@@H]1CC[C@@H](NS(=O)(=O)c2ccc(C)cc2)[C@@H](CO)O1	none (no result: EBV LMP1 NFkB, TRPM1 prom inh)
CC(C)(C)[S@](=O)N1Cc2cc(C(=O)NCC(F)(F)F)nc(-c3cccc(-c4cccc(F)c4)c3)c2[C@@H]1CCO	EWS-Fli inh 55.1 (no result: EBV LMP1 NFkB, TRPM1 prom inh) | DNA binder FP inactive
C[C@@H]1CN([C@@H](C)CO)C(=O)c2cc(NC(=O)CCN3CCOCC3)ccc2O[C@H]1CN(C)S(=O)(=O)c1ccc(F)cc1	none (no result: EBV LMP1 NFkB, TRPM1 prom inh)
Cc1cc(C(=O)COC(=O)CNC(=O)c2ccco2)c(C)n1Cc1ccco1	none (no result: EWS-Fli inh)
O=S(=O)(c1cccc(F)c1)N1CC[C@@H]2[C@@H](CO)Nc3ccc(C#Cc4cccc(F)c4)cc3[C@@H]21	none (no result: EBV LMP1 NFkB, TRPM1 prom inh)
C[C@@H]1CCCCO[C@H](CN(C)Cc2ccc(C(F)(F)F)cc2)[C@@H](C)CN([C@H](C)CO)C(=O)c2cc(NC(=O)c3ccccc3)ccc2O1	none (no result: EBV LMP1 NFkB, TRPM1 prom inh)
Cn1cnc(S(=O)(=O)N2C[C@H](O)COC[C@H]3O[C@@H](CC(=O)NC4Cc5ccccc5C4)CC[C@@H]32)c1	none (no result: EBV LMP1 NFkB, TRPM1 prom inh)
COc1ccc(S(=O)(=O)N(C)C[C@H]2OCCCC[C@H](C)Oc3ccc(NC(=O)CCCN(C)C)cc3C(=O)N([C@H](C)CO)C[C@@H]2C)cc1	none (no result: EBV LMP1 NFkB, TRPM1 prom inh)
Cc1cc(C)cc(OC(=O)CS(=O)c2ccc(C(F)(F)F)cc2[N+](=O)[O-])c1 (centres undefined)	none (no result: EWS-Fli inh, LGR2 antag) | C2C12 COX5a inh inactive | AID743468 inactive
C[C@H](CO)N1C[C@H](C)[C@@H](CN(C)Cc2cccnc2)Oc2cc(C#CC3CCCCC3)ccc2S1(=O)=O	PGC1a acetyl inh inconclusive (no result: EBV LMP1 NFkB, PAX8 inh HTS, TRPM1 prom inh) | C2C12 COX5a inh inactive | AID743468 inactive
Cc1ccc(S(=O)(=O)N(C)C[C@H]2Oc3cc(C#Cc4ccncc4)ccc3S(=O)(=O)N([C@H](C)CO)C[C@H]2C)cc1	PGC1a acetyl inh 44.4, PAX8 inh HTS 88.8 (no result: EBV LMP1 NFkB, TRPM1 prom inh) | C2C12 COX5a inh inactive | AID743468 inactive
O=c1cc2c(nn1Cc1ccc(F)cc1)-c1ccccc1CC2	none (no result: PGC1a acetyl inh)
Cc1cccc2c(N)c3c(nc12)CCCC3 (tested in a mixture with another compound)	none (no result: PGC1a acetyl inh)
C[C@@H]1CN([C@H](C)CO)C(=O)Cc2cc(NC(=O)Nc3ccc4c(c3)OCO4)ccc2O[C@@H]1CN(C)S(=O)(=O)c1ccccc1	none (no result: EBV LMP1 NFkB, PAX8 inh HTS, TRPM1 prom inh)
Cc1ccc(S(=O)(=O)N2CCCCC2)cc1NC(=O)Cn1cnnn1	none
CC(=O)Cn1nnc2sc3c(c2c1=O)CCC(C(C)(C)C)C3 (centres undefined)	none (no result: PGC1a acetyl inh)
CN(C(=O)COC(=O)c1cc(-c2ccccc2Cl)nc2ccccc12)C1CCS(=O)(=O)C1 (centres undefined)	EWS-Fli inh 84.5 | DNA binder FP inactive
Cc1ccc(S(=O)(=O)N(C)C[C@H]2OCCCC[C@@H](C)Oc3ccc(N(C)C)cc3C(=O)N([C@H](C)CO)C[C@H]2C)cc1	none (no result: EBV LMP1 NFkB, TRPM1 prom inh)
O=C(CN1CCOCC1)NCC[C@@H]1CC[C@@H](NC(=O)c2ccccc2F)[C@H](CO)O1	none (no result: EBV LMP1 NFkB, TRPM1 prom inh)
O=C(O)CCC(=O)N1CCN(S(=O)(=O)c2ccc3ccccc3c2)CC1	none (no result: PGC1a acetyl inh)
COc1ccc(-c2cc(C(=O)Nc3ccc(C)c(C)c3)no2)cc1	none
